IL-1B inflam inh – qHTS for Inhibitors of Inflammasome Signaling: IL-1-beta AlphaLISA Primary Screen | THP-1 LPS/ATP IL-1B secretion, AlphaLISA, 16 h; active compounds read low | activity change, % at 57.5 µM | 360,000 compounds, 4.7% hits | AID 743279, 2014; in the data active = activity change below about -50%; inconclusive = mostly about -30% to -49%
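Secreted IL-1B measured by AlphaLISA bead assay after 16 h compound exposure of THP-1 cells; compounds (final up to 57.5 uM) added 1 h before LPS (250 ng/mL) and ATP (1.25 mM) stimulation; lower signal means less secretion.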
DT40 TDP1 CPT – qHTS for Inhibitors of human tyrosyl-DNA phosphodiesterase 1 (TDP1): qHTS in cells in presence of CPT | chicken DT40 Tdp1-/-;hTDP1 cells + 20 nM CPT, ATP luminescence, 48 h | Potency, µM (series often up to 46.2 µM), without a hit: top-dose activity change, negative = growth inhibition, usual class: inhibitors | 420,000 compounds, 12% hits | AID 686979, 2013; also: potency is read from the fitted curve at half-maximal effect; nearly all actives have a fitted effect of over 55% in size
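Cell growth measured by CellTiter-Glo luminescence after a minimum 48 h, 37 C compound exposure with 20 nM CPT in Tdp1-knockout DT40 cells stably expressing hTDP1, seeded 400/well; qHTS titration format.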
HT1080NT lethal – qHTS for induction of synthetic lethality in tumor cells producing 2HG: qHTS for the HT-1080-NT fibrosarcoma cell line. HT-1080-NT fibrosarcoma viability, CellTiter-Glo ATP luminescence, 48 h. Potency, µM (doses to about 46.1 µM), for inactives: at the top dose activity, negative = less viability, actives largely listed as cytotoxic. 360,000 compounds, 1.6% hits. AID 686970, 2013;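 also: NT is the 2HG producing partner of a matched IDH1 knockdown line; potency is read from the fitted curve at half-maximal effect; 0% = DMSO-treated cells and -100% = media-only wells without cells; nearly all actives have a fitted effect of over 55% in size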
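HT-1080-NT fibrosarcoma cells (2HG-overproducing), 750 cells/well in RPMI with 5% FBS, dosed after 2 h and incubated 48 h at 37C. CellTiter-Glo luminescence normalized to DMSO and no-cell wells; concentration-response curves fitted and classed.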
HT1080 IDH1KD tx – qHTS for induction of synthetic lethality in tumor cells producing 2HG: qHTS for the HT-1080-IDH1KD cell line; HT-1080 IDH1 knockdown viability, ATP luminescence, 48 h; Potency, µM (doses to about 46.1 µM), for inactives: top-dose activity, negative = toxicity, usual class: cytotoxic; 360,000 compounds, 2% hits;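 also: potency is read from the fitted curve at half-maximal effect; 0% = DMSO wells and -100% = cell-free medium wells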
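Assay cells: HT-1080 with IDH1 knockdown, 750 per well, RPMI/5% FBS. Exposure: 48 h at 37 °C following 2 h pre-incubation. Read: CellTiter-Glo luminescence; fitted concentration-response, curve class assigned.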
DT40 TDP1 no CPT – qHTS for Inhibitors of human tyrosyl-DNA phosphodiesterase 1 (TDP1): qHTS in cells in absence of CPT | DT40 Tdp1-/- hTDP1 cells, no CPT, ATP luminescence, 48 h | Potency, µM (titrated, usually from 46.2 µM), without a hit: top-dose activity change, negative = growth inhibition, usual class: inhibitors | 420,000 compounds, 15% hits | AID 686978, 2013; also: potency is read from the fitted curve at half-maximal effect; nearly all actives have a fitted effect of over 55% in size
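Camptothecin absent (DMSO only). Human TDP1-complemented DT40 knockout cells, 400 cells/well, 37 °C for minimum 48 hr; ATP measured via CellTiter-Glo, 30 min dark incubation, luminescence.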
The depositor's hits bear a star. Compounds with a hit are over-represented: about 19% of the library has one in this group of screens. Unless noted, calls follow the shape of the dose curve; as a rule, active = well fitted curve in the direction sought with a large enough effect; inconclusive = small, poorly fitted or top-dose-only effect, or another doubt; inactive = no such curve, though single readings can be large; an effect the other way counts as inactive or inconclusive. Unless noted, % is scaled to controls: 0 for no effect and ±100 for the full control effect.

Results for O=C(CNC(=O)c1ccc(S(=O)(=O)N2CCCC2)cc1)N/N=C/c1ccccc1Cl ?
IL-1B inflam inh: -19; DT40 TDP1 CPT: inconclusive; HT1080NT lethal: -7%; HT1080 IDH1KD tx: -8%; DT40 TDP1 no CPT: 13µM*

How did OCC[N+]1(CCc2ccccc2)CCOCC1 do in these assays?
DT40 TDP1 CPT: -13%; DT40 TDP1 no CPT: -8%

What do the screens show for `Cc1nc2cccnc2n1-c1cccc(C(=O)NCCc2ccc(Cl)cc2)c1`?
DT40 TDP1 CPT: inconclusive; DT40 TDP1 no CPT: 18µM*

What do the screens show for `CCC1CN(C(=O)N2CCC(C(=O)NCCc3ccccc3OC)CC2)c2ccccc2O1` (centres undefined)?
IL-1B inflam inh: -18; DT40 TDP1 CPT: inconclusive; HT1080NT lethal: -5%; HT1080 IDH1KD tx: 13%; DT40 TDP1 no CPT: 13µM*

What do the screens show for `CC(C)c1ccc(NC2CCCN(C(=O)CN3CCCC3=O)C2)cc1` (centres undefined)?
IL-1B inflam inh: 1; DT40 TDP1 CPT: -21%; HT1080NT lethal: -1%; HT1080 IDH1KD tx: 7%; DT40 TDP1 no CPT: 7%

What do the screens show for `OCCC1CN(Cc2nc3ccccc3s2)CCN1CCc1ccccc1` (centres undefined)?
IL-1B inflam inh: -2; DT40 TDP1 CPT: inconclusive; HT1080NT lethal: -4%; HT1080 IDH1KD tx: -10%; DT40 TDP1 no CPT: 26µM*

How did Cc1ccc(C2(CCN)CCOC(C(C)C)C2)cc1 (centres undefined) do in these assays?
IL-1B inflam inh: -3; DT40 TDP1 CPT: 23µM*; HT1080NT lethal: 2%; HT1080 IDH1KD tx: -2%; DT40 TDP1 no CPT: inconclusive

Results for Cc1ccc(S(=O)(=O)N2CCCCC2)cc1NC(=O)COC(=O)c1ccccc1F ?
IL-1B inflam inh: 30; DT40 TDP1 CPT: -23%; HT1080NT lethal: 4%; HT1080 IDH1KD tx: -9%; DT40 TDP1 no CPT: -17%

What do the screens show for `COc1cccc(NC(=S)N2CCN(Cc3ccccc3)CC2)c1`?
IL-1B inflam inh: -3; DT40 TDP1 CPT: -11%; HT1080NT lethal: 1%; HT1080 IDH1KD tx: 2%; DT40 TDP1 no CPT: -28%

Results for CC(C)c1cnc2c(c1SCC(=O)c1ccccc1)c(=O)n(C)c(=O)n2C ?
DT40 TDP1 CPT: inconclusive; DT40 TDP1 no CPT: 13µM*

What do the screens show for `Nc1cc(N)nc(SCC(=O)NC2CCCCCCC2)n1`?
IL-1B inflam inh: 1; DT40 TDP1 CPT: -2%; HT1080NT lethal: 2%; HT1080 IDH1KD tx: -1%; DT40 TDP1 no CPT: 17%

Results for CC(NC(=O)c1cc(S(=O)(=O)N(C)C)ccc1Cl)C1CC2CCC1C2 (centres undefined) ?
IL-1B inflam inh: 21; DT40 TDP1 CPT: 16µM*; HT1080NT lethal: 0%; HT1080 IDH1KD tx: -7%; DT40 TDP1 no CPT: 9.2µM*

Results for c1ccc(Cn2c(NCc3ccco3)nc3ccccc32)cc1 ?
IL-1B inflam inh: -25; DT40 TDP1 CPT: inconclusive; HT1080NT lethal: 3%; HT1080 IDH1KD tx: 0%; DT40 TDP1 no CPT: 18µM*

How did Cc1cc(C)n(-c2cc(N3CCN(S(=O)(=O)c4ccc(Cl)cc4)CC3)ccc2[N+](=O)[O-])n1 do in these assays?
IL-1B inflam inh: -6; DT40 TDP1 CPT: 7.3µM*; HT1080NT lethal: 0%; HT1080 IDH1KD tx: 11%; DT40 TDP1 no CPT: 6.5µM*

Results for Cc1nn(CCCC(=O)NCCc2ccccc2)c(=O)c2nccn12 ?
IL-1B inflam inh: 1; DT40 TDP1 CPT: 8%; HT1080NT lethal: 2%; HT1080 IDH1KD tx: 1%; DT40 TDP1 no CPT: -5%

How did Cc1ccc(C(=O)NCCN(C)C)c(C)c1 do in these assays?
IL-1B inflam inh: 12; DT40 TDP1 CPT: -1%; HT1080NT lethal: 6%; HT1080 IDH1KD tx: 9%; DT40 TDP1 no CPT: -14%

Bioassay records from PubChem.
